The results in this text go back to PubChem BioAssay (NCI).

Each structure is given as a SMILES string. The panel holds about 83,000 compounds, 20% with a hit somewhere; the sample as a whole holds those more often.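 Assay: single dose, 48 h. Readout: percent growth (0 = no net growth; negative = cell death). Active: <10.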 Unmarked numbers belong to inactive results. Active and inactive are the calls of the source.

Test systems include SR leukemia; RPMI-8226 leukemia; OVCAR-5 ovarian; OVCAR-4 ovarian; SK-OV-3 ovarian; IGROV1 ovarian; OVCAR-3 ovarian; NCI/ADR-RES ovarian; T-47D breast; BT-549 breast; MDA-MB-435 melanoma; SW-620 colon; MCF7 breast; HCT-116 colon; HCC-2998 colon; KM12 colon; OVCAR-8 ovarian; HS 578T breast.
Holding throughout (experiment): NCI-60 one-dose screen, 48 h (100 = growth as untreated, 0 = no growth, -100 = all killed)
Common to all, as to conditions: 10 µM unless noted

Turning to `CCN(CC)CCCCCCCCNc1c2ccc(Cl)cc2nc2ccc(OC)cc12`, the growth in the assay with SR leukemia was -63.6% (active); in the assay with RPMI-8226 leukemia, -43.8% (active); with OVCAR-5 ovarian, -24% (active); in the assay on OVCAR-4 ovarian, -49.8% (active); with SK-OV-3 ovarian, -29.1% (active); with IGROV1 ovarian, -9.45% (active). Besides, the growth in the assay on OVCAR-3 ovarian was -38.3% (active); in the assay with NCI/ADR-RES ovarian, -29.8% (active); with T-47D breast it was -37.9% (active); with BT-549 breast it was -82.6% (active); in the assay with MDA-MB-435 melanoma, -81.9% (active); in the assay with SW-620 colon, -31.9% (active). Besides, the growth was -75.1% (active) with MCF7 breast, -63.8% (active) in the assay with HCT-116 colon, -89.1% (active) in the assay on HCC-2998 colon and -49.5% (active) in the assay with KM12 colon.
Regarding `O=C(O)C(CCc1ccccc1)NCc1ccccc1` (stereo not drawn), the growth with SR leukemia is 106%; with OVCAR-8 ovarian, 106%; in the assay on OVCAR-5 ovarian it was 93.5%; in the assay with OVCAR-4 ovarian it was 78.5%; with SK-OV-3 ovarian, 98.5%; in the assay on IGROV1 ovarian it was 101%. Moreover, the growth in the assay with OVCAR-3 ovarian was 100%; in the assay on HS 578T breast, 99.4%; with NCI/ADR-RES ovarian, 93.7%; in the assay on T-47D breast, 96.3%; in the assay on BT-549 breast it was 47.4%; in the assay with MDA-MB-435 melanoma, 104%. Further, the growth with SW-620 colon is 102%; in the assay with MCF7 breast, 95.3%; in the assay with HCT-116 colon, 90.7%; in the assay on HCC-2998 colon, 97.2%; in the assay on KM12 colon, 100%.
As for `CCCCSc1ncnc2c1ncn2C1CCCCO1` (stereo not drawn), the growth is 90.5% with SR leukemia; 105% with OVCAR-8 ovarian; 99.1% in the assay with OVCAR-5 ovarian; 108% with OVCAR-4 ovarian; 106% in the assay with SK-OV-3 ovarian; 106% with IGROV1 ovarian. Further, the growth in the assay with OVCAR-3 ovarian is 109%; with HS 578T breast, 110%; in the assay with NCI/ADR-RES ovarian it was 102%; with T-47D breast, 104%; with BT-549 breast, 107%; in the assay on MDA-MB-435 melanoma, 115%. The growth was 107% with SW-620 colon, 91.5% in the assay on MCF7 breast, 100% in the assay with HCT-116 colon and 111% in the assay on HCC-2998 colon.
On to `C=CCN1C(=O)/C(=c2\sc3n(c2=O)C2C(NN=3)N(CC)C(=O)N2CC)c2ccccc21` (stereo not drawn), for which the growth was 23.8% in the assay on SR leukemia; 19% in the assay on OVCAR-8 ovarian; 44.9% with OVCAR-5 ovarian; 65.6% in the assay with OVCAR-4 ovarian; 34.2% in the assay with SK-OV-3 ovarian; 35.4% with IGROV1 ovarian. Further, the growth is -11.4% (active) with OVCAR-3 ovarian; 59.4% in the assay on HS 578T breast; -1.04% (active) in the assay with NCI/ADR-RES ovarian; 57.6% in the assay on T-47D breast; 25% in the assay with BT-549 breast; -30.2% (active) with MDA-MB-435 melanoma. Moreover, the growth in the assay on SW-620 colon was 30.9%; in the assay on MCF7 breast, 16.6%; in the assay on HCT-116 colon, 10.7%; in the assay on HCC-2998 colon, 4.46% (active); in the assay with KM12 colon it was 20.1%.
In the case of `O=C(NCCN1CCCCC1)n1cc(-c2ccncc2)c(-c2ccc(Cl)c(O)c2)n1`, the growth with SR leukemia was 70.9%; with OVCAR-8 ovarian, 89.1%; in the assay with OVCAR-5 ovarian it was 96.5%; in the assay with OVCAR-4 ovarian, 122%; with SK-OV-3 ovarian, 71.5%; with IGROV1 ovarian, 74%. In addition, the growth with OVCAR-3 ovarian is 113%; in the assay with HS 578T breast it was 92.5%; with NCI/ADR-RES ovarian, 95.6%; with T-47D breast, 79.2%; with BT-549 breast, 68.9%; in the assay with MDA-MB-435 melanoma it was 58.9%. The growth was 100% with SW-620 colon; 91% with MCF7 breast; 44.6% with HCT-116 colon; 113% with HCC-2998 colon; 102% in the assay with KM12 colon.
As to `O=[N+]([O-])c1ccc(N/N=C\c2ccc(O)cc2O)nc1`, the growth was 15.3% in the assay with SR leukemia; 25.4% with OVCAR-8 ovarian; 57.9% with OVCAR-5 ovarian; 40% in the assay on OVCAR-4 ovarian; 25.8% with SK-OV-3 ovarian; 28.7% in the assay with IGROV1 ovarian. In addition, the growth in the assay with OVCAR-3 ovarian is 74.8%; in the assay with HS 578T breast it was 90.8%; with NCI/ADR-RES ovarian, 20.6%; in the assay with T-47D breast, 38.5%; with BT-549 breast, 38%; in the assay with MDA-MB-435 melanoma it was 45%. Besides, the growth in the assay on SW-620 colon was 56.4%; in the assay with HCT-116 colon, 21.3%; in the assay with HCC-2998 colon, 10.6%; in the assay on KM12 colon, 29.2%.
For `CCN1C(=O)N(CC)C2C1NN=c1s/c(=C\c3ccc(Br)cc3)c(=O)n12` (stereo not drawn), the growth is 14% in the assay with SR leukemia; 2.86% (active) in the assay on OVCAR-8 ovarian; 35.1% in the assay on OVCAR-5 ovarian; 65.7% in the assay on OVCAR-4 ovarian; 16.1% in the assay on SK-OV-3 ovarian; 13.3% with IGROV1 ovarian. In addition, the growth with OVCAR-3 ovarian was 3.78% (active); in the assay with HS 578T breast, 54%; with NCI/ADR-RES ovarian, 5.64% (active); with BT-549 breast it was 18.2%; in the assay on MDA-MB-435 melanoma, -13.6% (active); in the assay on SW-620 colon, 23.1%. Also, the growth with MCF7 breast is 1.61% (active); with HCT-116 colon it was 5.14% (active); in the assay with HCC-2998 colon, 10.2%; in the assay with KM12 colon, 6.77% (active).
Turning to `CCN1C(=O)N(CC)C2C1NC(=O)N2/N=C/C=C/c1ccccc1` (stereo not drawn), the growth in the assay on SR leukemia is 20.3%; in the assay on OVCAR-8 ovarian, 60.5%; in the assay on OVCAR-5 ovarian, 80.1%; with OVCAR-4 ovarian, 64.4%; in the assay with SK-OV-3 ovarian it was 36.7%; in the assay with IGROV1 ovarian, 53.2%. For the same compound, the growth in the assay with OVCAR-3 ovarian is 7.58% (active); in the assay on HS 578T breast, 34.8%; in the assay on NCI/ADR-RES ovarian, 38.7%; in the assay with T-47D breast, 34.2%; in the assay on BT-549 breast it was 52.1%; in the assay on MDA-MB-435 melanoma it was -2.78% (active). For the same compound, the growth was 24.2% with SW-620 colon; 12% with MCF7 breast; 19.6% in the assay with HCT-116 colon; 64.2% in the assay with HCC-2998 colon; 23.4% with KM12 colon.
With `O=C(c1ccccc1)C1OC1C(=O)c1ccccc1` (stereo not drawn), the growth in the assay on SR leukemia was 14.3%; with OVCAR-8 ovarian it was 25.4%; in the assay with OVCAR-5 ovarian it was 30.2%; in the assay on OVCAR-4 ovarian it was 60.1%; with SK-OV-3 ovarian, 54.3%; in the assay on IGROV1 ovarian, 24.6%. Also, the growth with OVCAR-3 ovarian was 35.2%; in the assay with HS 578T breast, 54.2%; with NCI/ADR-RES ovarian it was -18.5% (active); in the assay with BT-549 breast it was 92.1%; with MDA-MB-435 melanoma, 1.06% (active); in the assay on SW-620 colon, 27.7%. The growth in the assay with MCF7 breast is 16.8%; in the assay on HCT-116 colon it was -5.13% (active); in the assay on HCC-2998 colon, 69.8%; with KM12 colon it was 55.5%.
